# Laboratory results published in PubChem BioAssay (NCI).
# This is part of a sample that, as a whole, favours compounds with a hit. Of some 79,000 tested, about 15% had one in any assay. Unmarked numbers belong to inactive results. Active and inactive are the calls of the source. Rule as the data show it: active = growth inhibition above about 70%; inactive = the rest.
# Key:
# [1] = NCI Yeast Anticancer Drug Screen. Data for the rad52 strain (AID 147);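 also: 0% = growth of vehicle-treated control cultures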; details: S. cerevisiae rad52 mutant growth inhibition, hits give high values
# Outline: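 Screen used a yeast mutant impaired in DNA repair. After compound exposure, growth was measured. Values reflect inhibition compared with vehicle-treated cells.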
# [2] = NCI Yeast Anticancer Drug Screen. Data for the wt1 strain (AID 149);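 also: 0% = growth of vehicle-treated wt1 cultures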; details: S. cerevisiae wt1 strain (SPY 50644) growth inhibition, hits give high values
# Outline: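 The wt1 strain was treated with compounds, and growth was compared with vehicle-treated cultures to give inhibition.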
# [3] = NCI Yeast Anticancer Drug Screen. Data for the rad50 strain (AID 155);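 also: 0% = growth of vehicle-only cultures of the same strain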; details: S. cerevisiae rad50 strain growth inhibition, hits give high values
# Outline: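 Cells are treated with compound, grown, and their growth is then scored against vehicle-only cultures of the same repair-deficient yeast strain.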
# [4] = NCI Yeast Anticancer Drug Screen. Data for the mec2-1 strain (AID 157); details: S. cerevisiae mec2-1 strain, hits give high values
# Outline: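 Readout is yeast growth inhibition, normalised to vehicle-treated controls, in the mec2-1 strain exposed to compound.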
# [5] = NCI Yeast Anticancer Drug Screen. Data for the rad14 strain (AID 159);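 also: 0% = growth of vehicle-treated control cultures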; details: S. cerevisiae rad14 strain growth inhibition, hits give high values
# Outline: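 Readout: yeast growth inhibition, referenced to vehicle-only cultures. Strain bears a defined alteration in DNA damage repair.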
# [6] = NCI Yeast Anticancer Drug Screen. Data for the sgs1 mgt1 strain (AID 161);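 also: 0% = growth of cultures given vehicle only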; details: S. cerevisiae sgs1 mgt1 strain, hits give high values
# Outline: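 Growth of a repair-deficient yeast mutant was monitored after compound treatment and expressed as inhibition relative to vehicle-treated cultures.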
# [7] = NCI Yeast Anticancer Drug Screen. Data for the CLN2oe strain (AID 163);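 also: 0% = growth of vehicle-only control cultures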; details: S. cerevisiae CLN2oe strain, hits give high values
# Outline: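 Values reflect how much compound exposure reduced yeast growth, referenced to vehicle-exposed cells. Assay organism is a strain with a defined genetic change affecting cell-cycle control.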
# [8] = NCI Yeast Anticancer Drug Screen. Data for the cln2 rad14 strain (AID 165);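 also: 0% = growth equal to vehicle treated cultures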; details: S. cerevisiae cln2 rad14 strain, hits give high values
# Outline: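 Relative to vehicle controls, growth inhibition of compound-treated cln2 rad14 yeast was recorded.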
# [9] = NCI Yeast Anticancer Drug Screen. Data for the bub3 strain (AID 167); details: S. cerevisiae bub3 mutant strain, hits give high values
# Outline: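 Part of a panel of yeast mutants defective in DNA damage repair or cell cycle regulation. Each strain is grown with compound, and inhibition is calculated relative to solvent-treated cultures.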
# [10] = NCI Yeast Anticancer Drug Screen. Data for the wt2 strain (AID 169);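 also: 0% = growth of vehicle-treated yeast cultures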; details: S. cerevisiae wt2 strain growth inhibition, hits give high values
# Outline: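 Values express reduction in yeast growth under compound treatment, referenced to vehicle-treated cells.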
# [11] = NCI Yeast Anticancer Drug Screen. Data for the mlh1 strain (AID 171);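 also: 0% = growth of vehicle-treated control cultures of the same strain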; details: S. cerevisiae mlh1 strain growth inhibition, hits give high values
# Outline: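 Steps: expose the defined-mutant yeast strain to compound; expose a parallel culture to vehicle; measure growth; express compound effect as inhibition relative to the vehicle culture.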
# [12] = NCI Yeast Anticancer Drug Screen. Data for the sgs1 strain (AID 173);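 also: 0% = growth of vehicle-only control cultures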; details: S. cerevisiae sgs1 mutant, hits give high values
# Outline: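 Treat defined-mutant yeast with compound; measure growth; calculate inhibition relative to vehicle-treated cells.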
# [13] = NCI Yeast Anticancer Drug Screen. Data for the mlh1 rad18 strain (AID 175); details: S. cerevisiae mlh1 rad18 strain growth inhibition, hits give high values
# Outline: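 Test agents were incubated with a yeast strain of defined genotype (DNA damage repair defect). Inhibition of growth was derived by comparison with vehicle-exposed cultures.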
# [14] = NCI Yeast Anticancer Drug Screen. Data for the rad18 strain (AID 177); details: S. cerevisiae rad18 mutant growth inhibition, hits give high values
# Outline: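 A genetically defined yeast mutant impaired in DNA damage repair was treated with test compounds, then its growth was measured against cultures receiving vehicle alone.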
# [15] = NCI Yeast Anticancer Drug Screen. Data for the rad50EPP+ strain (AID 151);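 also: 0% = growth of vehicle-treated control cultures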; details: S. cerevisiae rad50 mutant strain, hits give high values
# Outline: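 Exposing the rad50EPP+ strain to each compound, growth was compared with vehicle-only cultures to give inhibition.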
# [16] = NCI Yeast Anticancer Drug Screen. Data for the mgt1 strain (AID 153); details: S. cerevisiae mgt1 mutant growth inhibition, hits give high values
# Outline: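 Genetically defined yeast (mgt1) treated with compound; inhibition of growth expressed against vehicle-treated controls.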
# [17] = at 5.0 µM (retest, dose inferred, filed as 0.5)
# [18] = at 50.0 µM (retest, dose inferred, filed as 5.0)
structure (smiles),measurement,setting,value
O=C1C=C(Cl)C(=O)N1c1cccc(Cl)c1,growth inhibition,[1]; at 1.2 µM,6%
same,growth inhibition,[1]; at 3.7 µM,89% (active)
same,growth inhibition,[1]; at 11.0 µM,99% (active)
same,growth inhibition,[1]; at 33.0 µM,99% (active)
same,growth inhibition,[1]; at 100.0 µM,99% (active)
same,growth inhibition,[2]; at 1.2 µM,12%
same,growth inhibition,[2]; at 3.7 µM,97% (active)
same,growth inhibition,[2]; at 11.0 µM,100% (active)
same,growth inhibition,[2]; at 33.0 µM,99% (active)
same,growth inhibition,[2]; at 100.0 µM,100% (active)
same,growth inhibition,[3]; at 1.2 µM,11%
same,growth inhibition,[3]; at 3.7 µM,86% (active)
same,growth inhibition,[3]; [17],87% (active)
same,growth inhibition,[3]; at 11.0 µM,99% (active)
same,growth inhibition,[3]; at 33.0 µM,99% (active)
same,growth inhibition,[3]; [18],97% (active)
same,growth inhibition,[3]; at 50.0 µM,99.5% (active)
same,growth inhibition,[3]; at 100.0 µM,99% (active)
same,growth inhibition,[4]; at 1.2 µM,-6%
same,growth inhibition,[4]; at 3.7 µM,63%
same,growth inhibition,[4]; [17],8%
same,growth inhibition,[4]; at 11.0 µM,99% (active)
same,growth inhibition,[4]; at 33.0 µM,100% (active)
same,growth inhibition,[4]; [18],99% (active)
same,growth inhibition,[4]; at 50.0 µM,99.6% (active)
same,growth inhibition,[4]; at 100.0 µM,99% (active)
same,growth inhibition,[5]; at 1.2 µM,34%
same,growth inhibition,[5]; at 3.7 µM,97% (active)
same,growth inhibition,[5]; at 11.0 µM,100% (active)
same,growth inhibition,[5]; at 33.0 µM,100% (active)
same,growth inhibition,[5]; at 100.0 µM,100% (active)
same,growth inhibition,[6]; [17],11%
same,growth inhibition,[6]; [18],99% (active)
same,growth inhibition,[6]; at 50.0 µM,99.5% (active)
same,growth inhibition,[7]; at 1.2 µM,-13%
same,growth inhibition,[7]; at 3.7 µM,33%
same,growth inhibition,[7]; at 11.0 µM,99% (active)
same,growth inhibition,[7]; at 33.0 µM,99% (active)
same,growth inhibition,[7]; at 100.0 µM,99% (active)
same,growth inhibition,[8]; [17],3%
same,growth inhibition,[8]; [18],98% (active)
same,growth inhibition,[8]; at 50.0 µM,99.4% (active)
same,growth inhibition,[9]; at 1.2 µM,55%
same,growth inhibition,[9]; at 3.7 µM,93% (active)
same,growth inhibition,[9]; [17],65%
same,growth inhibition,[9]; at 11.0 µM,99% (active)
same,growth inhibition,[9]; at 33.0 µM,99% (active)
same,growth inhibition,[9]; [18],98% (active)
same,growth inhibition,[9]; at 50.0 µM,99.5% (active)
same,growth inhibition,[9]; at 100.0 µM,100% (active)
same,growth inhibition,[10]; at 1.2 µM,30%
same,growth inhibition,[10]; at 3.7 µM,99% (active)
same,growth inhibition,[10]; at 11.0 µM,100% (active)
same,growth inhibition,[10]; at 33.0 µM,100% (active)
same,growth inhibition,[10]; at 100.0 µM,100% (active)
same,growth inhibition,[11]; at 1.2 µM,-11%
same,growth inhibition,[11]; at 3.7 µM,58%
same,growth inhibition,[11]; at 11.0 µM,99% (active)
same,growth inhibition,[11]; at 33.0 µM,100% (active)
same,growth inhibition,[11]; at 100.0 µM,100% (active)
same,growth inhibition,[12]; at 1.2 µM,21%
same,growth inhibition,[12]; at 3.7 µM,95% (active)
same,growth inhibition,[12]; at 11.0 µM,99% (active)
same,growth inhibition,[12]; at 33.0 µM,100% (active)
same,growth inhibition,[12]; at 100.0 µM,99% (active)
same,growth inhibition,[13]; [17],0%
same,growth inhibition,[13]; [18],95% (active)
same,growth inhibition,[13]; at 50.0 µM,99.5% (active)
same,growth inhibition,[14]; at 1.2 µM,-1%
same,growth inhibition,[14]; at 3.7 µM,36%
same,growth inhibition,[14]; at 11.0 µM,99% (active)
same,growth inhibition,[14]; at 33.0 µM,99% (active)
same,growth inhibition,[14]; at 100.0 µM,99% (active)
CCOC(=O)C(C(=O)OCC)=P(c1ccccc1)(c1ccccc1)c1ccccc1,growth inhibition,[1]; at 1.2 µM,0%
same,growth inhibition,[1]; at 3.7 µM,0%
same,growth inhibition,[1]; at 11.0 µM,2%
same,growth inhibition,[1]; at 33.0 µM,0%
same,growth inhibition,[1]; at 100.0 µM,95% (active)
same,growth inhibition,[15]; at 1.2 µM,-2%
same,growth inhibition,[15]; at 3.7 µM,-3%
same,growth inhibition,[15]; at 11.0 µM,-2%
same,growth inhibition,[15]; at 33.0 µM,-1%
same,growth inhibition,[15]; at 100.0 µM,3%
same,growth inhibition,[16]; at 1.2 µM,0%
same,growth inhibition,[16]; at 3.7 µM,3%
same,growth inhibition,[16]; at 11.0 µM,1%
same,growth inhibition,[16]; at 33.0 µM,-6%
same,growth inhibition,[16]; at 100.0 µM,78% (active)
same,growth inhibition,[3]; at 1.2 µM,-58%
same,growth inhibition,[3]; at 3.7 µM,0%
same,growth inhibition,[3]; [17],-2%
same,growth inhibition,[3]; at 11.0 µM,-3%
same,growth inhibition,[3]; at 33.0 µM,-3%
same,growth inhibition,[3]; [18],36%
same,growth inhibition,[3]; at 50.0 µM,12.4%
same,growth inhibition,[3]; at 100.0 µM,96% (active)
same,growth inhibition,[4]; at 1.2 µM,0%
same,growth inhibition,[4]; at 3.7 µM,-1%
same,growth inhibition,[4]; [17],1%
same,growth inhibition,[4]; at 11.0 µM,0%
same,growth inhibition,[4]; at 33.0 µM,0%
same,growth inhibition,[4]; [18],16%
same,growth inhibition,[4]; at 50.0 µM,12.1%
same,growth inhibition,[4]; at 100.0 µM,98% (active)
same,growth inhibition,[5]; at 1.2 µM,0%
same,growth inhibition,[5]; at 3.7 µM,2%
same,growth inhibition,[5]; at 11.0 µM,5%
same,growth inhibition,[5]; at 33.0 µM,6%
same,growth inhibition,[5]; at 100.0 µM,93% (active)
same,growth inhibition,[6]; [17],-10%
same,growth inhibition,[6]; [18],60%
same,growth inhibition,[6]; at 50.0 µM,47%
same,growth inhibition,[7]; at 1.2 µM,0%
same,growth inhibition,[7]; at 3.7 µM,-1%
same,growth inhibition,[7]; at 11.0 µM,-1%
same,growth inhibition,[7]; at 33.0 µM,-2%
same,growth inhibition,[7]; at 100.0 µM,84% (active)
same,growth inhibition,[8]; [17],0%
same,growth inhibition,[8]; [18],-3%
same,growth inhibition,[8]; at 50.0 µM,-2.05%
same,growth inhibition,[9]; at 1.2 µM,-1%
same,growth inhibition,[9]; at 3.7 µM,1%
same,growth inhibition,[9]; [17],-3%
same,growth inhibition,[9]; at 11.0 µM,1%
same,growth inhibition,[9]; at 33.0 µM,-3%
same,growth inhibition,[9]; [18],19%
same,growth inhibition,[9]; at 50.0 µM,5%
same,growth inhibition,[9]; at 100.0 µM,93% (active)
same,growth inhibition,[10]; at 1.2 µM,-2%
same,growth inhibition,[10]; at 3.7 µM,-3%
same,growth inhibition,[10]; at 11.0 µM,-4%
same,growth inhibition,[10]; at 33.0 µM,-9%
same,growth inhibition,[10]; at 100.0 µM,95% (active)
same,growth inhibition,[11]; at 1.2 µM,1%
same,growth inhibition,[11]; at 3.7 µM,-2%
same,growth inhibition,[11]; at 11.0 µM,0%
same,growth inhibition,[11]; at 33.0 µM,1%
same,growth inhibition,[11]; at 100.0 µM,92% (active)
same,growth inhibition,[12]; at 1.2 µM,0%
same,growth inhibition,[12]; at 3.7 µM,0%
same,growth inhibition,[12]; at 11.0 µM,0%
same,growth inhibition,[12]; at 33.0 µM,4%
same,growth inhibition,[12]; at 100.0 µM,94% (active)
same,growth inhibition,[13]; [17],0%
same,growth inhibition,[13]; [18],26%
same,growth inhibition,[13]; at 50.0 µM,21.1%
same,growth inhibition,[14]; at 1.2 µM,1%
same,growth inhibition,[14]; at 3.7 µM,7%
same,growth inhibition,[14]; at 11.0 µM,16%
same,growth inhibition,[14]; at 33.0 µM,12%
same,growth inhibition,[14]; at 100.0 µM,95% (active)
